An excerpt weighted towards active compounds, which were near 1.5% of everything screened.
RTF Ca sens act – increases calcium sensitivity of human cardiac regulated thin filaments | hit rate 0.24% among 340,000 | activation, % at 7.2 µM | IANBD-labeled TnC RTF fluorescence at EC20 calcium; 0% EC20 calcium, 100% full calcium;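 active = activation above the mean over all tested compounds plus 3 SD, cut at about 30% in these data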;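 note: rise in fluorescence read as greater calcium sensitivity of cardiac thin filaments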
IDE act – activators of human insulin-degrading enzyme in cells; P14735; HEK cells, FAbeta-B cleavage, fluorescence polarization; 0% vehicle, 100% cell-free pure enzyme wells; activation, % at 5.96 µM; hit rate 0.073% among 340,000; AID 493087;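 active = activation above the mean of all tested compounds plus 3 SD, set per screening campaign, cut at about 17% in these data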
Target sequence (P14735 whole entry, looked up): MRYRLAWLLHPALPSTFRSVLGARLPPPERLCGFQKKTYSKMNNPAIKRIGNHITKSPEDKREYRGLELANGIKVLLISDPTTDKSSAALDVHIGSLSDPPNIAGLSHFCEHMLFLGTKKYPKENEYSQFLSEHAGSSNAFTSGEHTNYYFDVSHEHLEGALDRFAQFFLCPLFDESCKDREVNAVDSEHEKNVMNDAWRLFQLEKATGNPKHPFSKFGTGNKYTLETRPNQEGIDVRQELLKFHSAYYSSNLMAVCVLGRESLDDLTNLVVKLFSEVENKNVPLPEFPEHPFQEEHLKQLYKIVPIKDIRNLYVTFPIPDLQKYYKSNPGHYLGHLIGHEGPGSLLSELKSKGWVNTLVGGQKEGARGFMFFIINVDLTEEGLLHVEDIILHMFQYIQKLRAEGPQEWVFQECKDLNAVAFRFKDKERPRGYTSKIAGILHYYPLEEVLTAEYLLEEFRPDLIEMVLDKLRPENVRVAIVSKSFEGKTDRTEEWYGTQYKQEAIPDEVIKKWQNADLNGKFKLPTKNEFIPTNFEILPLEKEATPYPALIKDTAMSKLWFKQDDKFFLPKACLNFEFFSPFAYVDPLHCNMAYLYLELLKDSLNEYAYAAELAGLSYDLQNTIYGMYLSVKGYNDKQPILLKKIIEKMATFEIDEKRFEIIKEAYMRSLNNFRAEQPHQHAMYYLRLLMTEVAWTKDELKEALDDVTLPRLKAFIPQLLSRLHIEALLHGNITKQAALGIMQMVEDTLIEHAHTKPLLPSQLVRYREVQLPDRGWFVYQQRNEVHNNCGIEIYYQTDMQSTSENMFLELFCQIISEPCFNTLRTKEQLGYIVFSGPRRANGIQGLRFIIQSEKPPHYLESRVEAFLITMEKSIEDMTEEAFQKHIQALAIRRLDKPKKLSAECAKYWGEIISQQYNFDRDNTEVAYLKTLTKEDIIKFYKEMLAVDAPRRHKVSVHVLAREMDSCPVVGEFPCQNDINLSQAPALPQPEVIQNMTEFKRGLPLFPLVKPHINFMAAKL
CRFBP-R2 block – blocks CRF-induced signaling of the CRF-BP/CRF-R2 complex | HEK293 CRF-R2/CRF-BP, CRF-induced calcium fluorescence | inhibition, % at 11.8 µM | hit rate 0.59% among 350,000;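 active = inhibition of the ligand-induced calcium signal above about 50% at the single tested concentration, limit read from the data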
RTF Ca sens inh – cardiac RTF calcium desensitization. AID 493244. inhibition, % at 7.15 µM. IANBD-labeled cardiac RTF, Ca2+ fluorescence. hit rate 0.12% among 340,000;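 active = inhibition above the mean inhibition of all tested compounds plus 3 SD, cut at about 17% in these data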;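 note: assay run at fixed EC70 calcium of 1.6 mM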
IDE inh – inhibitors of human insulin-degrading enzyme in cells; hit rate 0.41% among 320,000; AID 434962; HEK cells, FAbetaB cleavage, fluorescence polarization; inhibition, % at 5.59 µM;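 active = percent inhibition above the average of all tested compounds plus 3 SD, set per screening campaign, cut at about 16% in these data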;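 note: IDE supplied by intact live HEK cells; FP after avidin binding of uncleaved biotin substrate so inhibition keeps polarization high; 0% = DMSO wells and 100% = 60 µM reference IDE inhibitor Ii1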
CRFBP-R2 agonist – agonists of human CRF-binding protein/CRF-R2 receptor complex; HEK293 CRF-R2/CRF-BP, calcium dye fluorescence (FLIPR); percent of saturating CRF peptide response; activation, % at 13.2 µM; hit rate 0.46% among 350,000;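 active = activation of at least 50%, plus an integration ratio under a set limit after plate pattern correction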;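 note: plate controls were neutral control wells without compound for no effect and CRF at EC100 for full effect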
* = called active by the depositor; nt = no result shown.

SMILES	RTF Ca sens act	IDE act	CRFBP-R2 block	RTF Ca sens inh	IDE inh	CRFBP-R2 agonist
Cc1cn(CC(=O)N2CCN(c3ccccn3)CC2)c(=O)[nH]c1=O	2.5	0.5	95.6*	-2.5	nt	1.4
Cc1c(CC(=O)N2CCC(C(N)=O)CC2)c(=O)oc2cc3c(cc12)CCC1(CCCCC1)O3	0.0	4.7	-7.6	-2.5	4.8	0.2
CC[C@H]1c2[nH]c3ccccc3c2C[C@@H]2C(=O)N(c3ccc(F)cc3)C(=O)N21	0.0	3.3	-8.1	4.8	4.1	7.5
COc1cc(NC(=S)NCc2ccco2)cc(OC)c1	-10.8	1.4	95.9*	6.5	1.6	-3.6
O=C(NCCSc1ccc(Br)cc1)c1ccc2nc[nH]c2c1	-2.9	20.0*	3.5	4.5	1.7	-1.8
O=C(NCCCc1ccccc1)c1cccc([N+](=O)[O-])c1	4.3	5.4	55.0*	2.0	2.4	-5.4
O=C(CCC1CCCC1)c1c(O)c2ccccc2oc1=O	1.3	0.2	65.9*	-3.3	-0.4	88.9*
O=c1c2ccccc2n(Cc2ccc(F)cc2)c(=O)n1C1CCCC1	2.4	1.5	80.9*	2.1	0.5	7.8
COc1cccc(CNS(=O)(=O)c2c(C(=O)N3CCCCCC3)c(C)n(C)c2C)c1	4.7	0.3	6.2	-3.2	0.8	0.9
O=C(Nc1cc(S(=O)(=O)N2CCCCC2)ccc1Cl)c1ccccc1NS(=O)(=O)c1ccc(F)cc1	4.9	2.9	107.7*	-25.4	-5.2	47.2
CC(NC(=O)COC(=O)c1ccc2c(=O)n3c(nc2c1)CCCCC3)c1ccccc1 (centres undefined)	-2.2	2.0	62.6*	-0.3	-3.1	-1.0
O=C1c2cccc3c([N+](=O)[O-])ccc(c23)C(=O)N1c1nccs1	2.4	-6.0	82.8*	-11.3	22.9*	23.3
CCOC(=O)Oc1ccc2c(=O)c(Oc3cccc(C)c3)coc2c1	-8.8	0.9	52.4*	-2.4	0.1	-4.4
COc1cc(CC(=O)OCC(=O)c2ccc(F)cc2)cc(OC)c1OC	-2.9	2.4	-8.1	2.0	8.1	-0.3
COc1cccc(CNC(=O)C2CCC(=O)N(CC3CCCCC3)C2)c1OC (centres undefined)	1.3	-5.8	91.9*	-6.0	nt	3.3
CC(=O)OCC(=O)C1(O)CCC2C3CC(F)C4=CC(=O)CCC4(C)C3C(O)CC21C (centres undefined)	2.5	2.8	-1.7	6.2	nt	-1.5
CN1C(=O)NC(c2ccccc2[N+](=O)[O-])C2=C1CCCC2=O (centres undefined)	37.8*	6.0	1.2	-64.5	-1.1	12.2
Cc1ccc(S(=O)(=O)c2c(O)c3ccc(C(=O)O)cc3[nH]c2=O)cc1	1.0	-1.3	18.2	-4.4	nt	-1.6
CCOc1ccccc1C1c2[nH]c3ccccc3c2C[C@H]2C(=O)N(C3CC3)CC(=O)N12 (some centres undefined)	2.4	1.6	-36.9	-9.5	-5.4	5.7
CC1=C(C(=O)OCc2ccccc2)C(c2ccc(Br)cc2)NC(=O)N1CCCCCC(=O)O (centres undefined)	-9.3	38.0*	-1.8	-3.1	-2.1	0.3
CC(C)(C)OC(=O)n1cc(CCO)c2ccccc21	-0.6	0.8	-12.1	-11.3	3.1	4.8
O=S(=O)(Nc1cc(Cl)ccc1-n1cncn1)c1ccccc1Cl	2.4	1.4	106.0*	1.1	-6.5	-0.2
Cc1cc(=O)[nH]c(SCC(=O)N2CCCC2)n1	-3.5	2.0	5.2	-9.6	-2.3	-1.5
Cc1ccc(NC(=O)c2cc(NC(=O)c3ccccc3C(=O)O)ccc2N2CCCCC2)cc1	-0.8	3.7	8.3	-13.5	-1.4	-1.3
Cc1cc([N+](=O)[O-])ccc1NCc1ccc2ccccc2c1	-4.6	-2.7	18.3	4.6	-4.0	0.0
Cc1noc(C)c1C(=O)Nc1cc(S(=O)(=O)N2CCCCC2)ccc1N(C)C	-12.0	1.1	7.5	-5.8	nt	-1.3
Cc1cc(N2CCCC2)ccc1NC(=O)COc1cccc(C(F)(F)F)c1	7.7	0.9	-0.3	-2.2	-4.7	0.9
C=CCSC1=N/C(=C\c2cc(OCC)c(OC(C)=O)c([N+](=O)[O-])c2)C(=O)S1	1.0	-0.3	53.4*	4.5	6.3	-1.3

Screening data: PubChem BioAssay, several laboratories
